Screening data (PubChem)
In the library only some 4.2% were active in any assay of this set; here they are far more common.
GDH-TPI counter-1: counter-screen for M. tuberculosis FBA inhibitors: GDH-TPI coupled enzymes; GDH-TPI coupled enzyme counterscreen, NADH absorbance; inhibition, % at 4.8 µM; 360,000 compounds, 1.2% hits; AID 588335;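 further: 0% = DMSO wells and 100% = wells lacking the enzyme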
CCHFV vOTU inh: blocks the CCHF virus ovarian tumor domain protease. CCHFV vOTU protease, Pep-AMC fluorescence. 370,000 compounds, 0.55% hits. inhibition, % at 11.5 µM. AID 651958; further: 0% = vehicle wells with enzyme and 100% = no enzyme wells
Mtb betalactam: beta-lactam sensitization of Mtb H37Rv; M. tuberculosis H37Rv growth with meropenem, percent inhibition; inhibition, % at 25 µM; 330,000 compounds, 0.27% hits; AID 434955; call rule not given here;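 further: growth measured after seven days incubation then overnight dye step; 0% = bacteria only wells and 100% = bacteria with antibiotic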
RecA intein inh: blocks M. tuberculosis RecA intein splicing; inhibition, % (concentration not given with the values); P9WHJ3; 290,000 compounds, 0.75% hits; cell-free RecA intein splicing, fluorescence; in the data active means inhibition above about 30%;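 further: 0% = vehicle wells and 100% = reference inhibitor control wells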
FBA Mtb inh: inhibitors of M. tuberculosis fructose-bisphosphate aldolase; P9WQA3; purified M. tuberculosis FBA, fluorescence read-out; inhibition, % at 1 µM; 360,000 compounds, 2.3% hits; AID 588726; in the data active means inhibition above about 27%;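 further: 0% = vehicle and 100% = reference inhibitor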
Target sequence (P9WQA3 whole entry, looked up): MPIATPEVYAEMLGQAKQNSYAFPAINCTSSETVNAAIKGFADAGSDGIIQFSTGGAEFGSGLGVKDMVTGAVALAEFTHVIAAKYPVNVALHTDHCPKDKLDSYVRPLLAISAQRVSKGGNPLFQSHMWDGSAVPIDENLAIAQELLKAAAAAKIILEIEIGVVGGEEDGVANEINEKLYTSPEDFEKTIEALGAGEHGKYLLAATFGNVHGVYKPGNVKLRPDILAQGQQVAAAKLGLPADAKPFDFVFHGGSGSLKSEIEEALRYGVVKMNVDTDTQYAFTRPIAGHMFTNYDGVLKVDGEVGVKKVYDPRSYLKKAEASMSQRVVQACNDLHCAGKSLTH
Mtb FBA inh conf: confirmation of M. tuberculosis fructose-bisphosphate aldolase inhibitors | shares compounds with FBA Mtb inh | inhibition, % at 1 µM | purified M. tuberculosis FBA, fluorescence read-out | 5,600 compounds, 78% hits; in the data active means inhibition above about 27%;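 further: 0% = vehicle wells and 100% = reference inhibitor wells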
GDH-TPI counter-2: counter-screen for M. tuberculosis FBA inhibitors: GDH-TPI coupled enzyme inhibition; GDH-TPI coupled enzyme counterscreen, fluorescence; shares compounds with FBA Mtb inh; 5,600 compounds, 81% hits; inhibition, % at 1 µM; in the data active means inhibition above about 10%
* marks the source's active call; other numbers are inactive results; nt = not tested or not shown; + = active, no number. Unless noted, no stated cut-off is given here; in the data, active means inhibition above about 30%; inactive means the rest.

SMILES	GDH-TPI counter-1	CCHFV vOTU inh	Mtb betalactam	RecA intein inh	FBA Mtb inh	Mtb FBA inh conf	GDH-TPI counter-2
CC(C)OCCCNC(=O)c1cc(-c2cccs2)nc2ccccc12	16.9	-154.3	0.0	-2.5	93.4*	88.4*	82.8*
COc1ccc(-n2c(SCC(=O)Nc3cc(C)c(NC(=O)c4ccccc4)cc3OC)nnc2-c2ccco2)cc1	nt	15.2	nt	nt	nt	nt	nt
C[C@@H]1[C@@H](O)C[C@@]2(C[C@H](O)c3cc(Cl)cc(Cl)c3O2)O[C@H]1c1ccccc1Cl	nt	7.7	nt	nt	nt	nt	nt
CC(C)CNC(=O)OCc1cn(Cc2cccc(Cl)c2)nn1	nt	5.6	nt	nt	nt	nt	nt
COC(=O)COc1ccc2c(-c3ccc(OC)cc3)cc(=O)oc2c1	18.5	4.0	99.6	2.6	0.1	nt	nt
CCCCNC(=O)C[C@H]1C[C@@]2(C(=O)OC)C(=C[C@H](COCc3ccccc3)O[C@@H]2C)N(Cc2ccc3c(c2)OCO3)C1=O	nt	10.0	nt	nt	nt	nt	nt
N#Cc1ccc(-c2ccc(OCC(O)Cn3nnc4ccccc43)cc2)cc1 (stereo unspecified)	3.0	2.7	22.2	nt	30.8*	+	+
Cc1ccc(-c2noc(C3CCCN(C(=O)c4cccc(F)c4)C3)n2)cc1 (stereo unspecified)	-10.0	1.9	6.9	4.2	0.7	nt	nt
Cc1ccc(CNC(=O)CN(C(=O)C2(C)CC(=O)N=C3C=CC=CN32)c2ccccc2F)cc1 (stereo unspecified)	3.0	-105.6	-1.9	-1.3	82.4*	77.0*	52.9*
CCN(C(=O)COC(=O)c1oc2ccc(OC)cc2c1C)C1CCS(=O)(=O)C1 (stereo unspecified)	4.1	-16.1	nt	nt	60.4*	111.8*	120.6*
CCc1noc(C)c1C(=O)N1CCN(S(=O)(=O)c2ccc(Cl)cc2)CC1	-9.6	7.8	-5.6	nt	33.3*	94.4*	79.0*
Cc1cc(OCC(=O)N2CCC(C(=O)O)CC2)c2c3c(c(=O)oc2c1)CCC3	15.7	-58.6	-3.9	nt	97.7*	166.3*	133.2*
COc1ccccc1NC(=O)C(C)OC(=O)C1CCN(S(=O)(=O)c2ccccc2C(F)(F)F)CC1 (stereo unspecified)	14.6	8.4	nt	nt	0.1	nt	nt
N=c1c(S(=O)(=O)c2ccccc2)cc2c(=O)n3ccccc3nc2n1CCCN1CCOCC1	9.6	-51.5	2.5	-98.0	51.9*	48.1*	38.2*
CC(=O)Nc1ccc(-c2cn3cc(C)ccc3n2)cc1	14.6	-32.3	-0.7	0.8	74.3*	+	145.2*
COC(=O)c1ccc(OC)c(OC2CCCC2)c1	5.7	7.5	1.0	nt	3.0	nt	nt
CCOC(=O)C(C)Sc1nc(-c2cccs2)ccc1C#N (stereo unspecified)	21.3	-20.0	93.5	5.7	40.7*	1.9	4.3
COc1ccc2c(c1)cc(C(=O)N[C@@H](CCSC)C(=O)N1CCC(C(=O)O)CC1)n2C	-7.3	-33.2	-5.1	-1.3	64.2*	0.1	-1.2
Cc1nc2c(OCc3ccc(F)cc3)cccn2c1N(C)C(=O)CCC1CCCC1	-7.6	18.9	nt	nt	0.0	nt	nt
Cc1ccc(-n2ncc3c(NCCCN4CCCC4=O)ncnc32)c(C)c1	2.8	-8.1	-0.4	-0.7	2.3	nt	nt
COC(=O)CNC(=O)COC(=O)c1cc(Cl)cc(Cl)c1N	-2.7	-218.0	93.8	-5.2	109.5*	+	+
CC1CCc2c(sc(NC(=O)c3ccc(-c4ccccc4[N+](=O)[O-])o3)c2C#N)C1 (stereo unspecified)	10.2	-0.9	1.7	nt	0.1	nt	nt
CC(C)C[C@H]1COc2cccc(F)c2S(=O)(=O)N1Cc1cn(Cc2ccco2)nn1	nt	3.2	nt	nt	nt	nt	nt
COc1ccc(-c2cc3cc(OC)c(OC)cc3c(C)n2)cc1	-5.3	-23.6	85.1	0.6	47.0*	73.2*	55.0*
COC(=O)C[C@@H]1CC[C@@H]2[C@@H](COc3ccc(NC(=O)c4ccc(F)cc4)cc3C(=O)N2C)O1	nt	-4.1	nt	nt	nt	nt	nt
SMILES	GDH-TPI counter-1	CCHFV vOTU inh	Mtb betalactam	RecA intein inh	FBA Mtb inh	Mtb FBA inh conf	GDH-TPI counter-2
O=C(Nc1cccc2ccccc12)N1CCN(c2ccc(F)cc2)CC1	4.7	-8.0	-2.1	3.9	29.9*	54.1*	55.2*
CCOc1ccccc1C(=O)Nc1ccc2nc(C)[nH]c(=O)c2c1	nt	7.1	nt	nt	nt	nt	nt
CCOC(=O)[C@@]12CCCC=C1N(CCc1ccc(Cl)cc1)C(=O)[C@H]2CC(=O)N1CCC(c2ccccc2)CC1	nt	9.0	nt	nt	nt	nt	nt
CSc1ccc(/C=C/C(=O)OCC(=O)N2CCCCCC2)cc1	43.0*	-58.7	0.3	nt	81.1*	+	+
Cc1cc(C)cc(OCC(C)CN2CCC(C(O)(c3ccccc3)c3ccccc3)CC2)c1 (stereo unspecified)	nt	7.2	nt	nt	nt	nt	nt
CC1=C(C(=O)N2CCOCC2)C(c2ccccc2F)C2=C(CCCC2=O)N1 (stereo unspecified)	13.7	-38.6	-0.4	-2.1	27.8*	92.0*	61.3*
CCN(CC)C(=O)C1CCCN(C(=S)Nc2cccc3ccccc23)C1 (stereo unspecified)	7.0	1.5	0.4	0.3	20.6	nt	nt
